# Measured values taken from the supplement of paper PMC6555819.
# Tests used:
# Experiment in all cases: PBM binding z-score (relative to random genomic background probes); higher = stronger binding; sequences stand for … in GC…GCGATTGACAGCGTAGAATGAAGG
# [1] = test system: LXRa:RXRa (NR concentration 270 nM, RXRa partner concentration 90 nM)
# Outline: (§1)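 Ligand-free nuclear receptor dimers were bound for 1 h to custom Agilent 4×180K protein-binding microarrays. Detection used antibodies against each partner (one per run). Binding z-scores rest on regression-normalized fluorescence, with random background probes as the reference.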
# [2] = test system: LXRa homodimer (NR concentration 270 nM)
# Outline: as §1
# [3] = test system: LXRb homodimer (NR concentration 270 nM)
# Outline: as §1
# [4] = test system: PPARg:RXRa (NR concentration 180 nM, RXRa partner concentration 90 nM)
# Outline: as §1
# [5] = test system: PPARg:RXRa 270nM:90nM, anti-RXR (NR concentration 270 nM, RXRa partner concentration 90 nM)
# Outline: as §1
# [6] = test system: PPARg:RXRa 30nM:10nM, anti-RXR (NR concentration 30 nM, RXRa partner concentration 10 nM)
# Outline: as §1
# [7] = test system: PPARg:RXRa 90nM:30nM, anti-RXR (NR concentration 90 nM, RXRa partner concentration 30 nM)
# Outline: as §1
# [8] = test system: PPARg:RXRa DBDmut IVT, anti-RXR (DBD mutation: RXRa K156A/R161A, NR concentration 270 nM, RXRa partner concentration 90 nM)
# Outline: as §1
# [9] = test system: PPARg:RXRa IVT, anti-PPARg (NR concentration 270 nM, RXRa partner concentration 90 nM)
# Outline: as §1
# [10] = test system: PPARg DBDmut:RXRa IVT, anti-PPARg (DBD mutation: PPARg1 K132A/R137A, NR concentration 270 nM, RXRa partner concentration 90 nM)
# Outline: as §1
# [11] = test system: PPARg DBDmut IVT, anti-PPARg (DBD mutation: PPARg1 K132A/R137A, NR concentration 270 nM)
# Outline: as §1
# [12] = test system: PPARg homodimer (NR concentration 180 nM)
# Outline: as §1
# [13] = test system: PXR:RXRa (NR concentration 270 nM, RXRa partner concentration 90 nM)
# Outline: as §1
# [14] = test system: PXR homodimer (NR concentration 270 nM)
# Outline: as §1
# [15] = test system: RARa homodimer (NR concentration 270 nM)
# Outline: as §1
# [16] = test system: RARb:RXRa (NR concentration 270 nM, RXRa partner concentration 90 nM)
# Outline: as §1
# [17] = test system: RARb homodimer (NR concentration 270 nM)
# Outline: as §1
# [18] = test system: RARa:RXR (NR concentration 270 nM, RXRa partner concentration 90 nM)
# Outline: as §1
# [19] = test system: PPARa:RXRa (NR concentration 270 nM, RXRa partner concentration 90 nM)
# Outline: as §1
Sequence,PBM binding z-score [1],PBM binding z-score [2],PBM binding z-score [3],PBM binding z-score [4],PBM binding z-score [5],PBM binding z-score [6],PBM binding z-score [7],PBM binding z-score [8],PBM binding z-score [9],PBM binding z-score [10],PBM binding z-score [11],PBM binding z-score [12],PBM binding z-score [13],PBM binding z-score [14],PBM binding z-score [15],PBM binding z-score [16],PBM binding z-score [17],PBM binding z-score [18],PBM binding z-score [19]
GCTGCTAGGTCAACTGATGGTCAACTAAAGCTCG,3.47,0.653,0.415,3.01,3.06,0.746,2.31,4.87,4.19,-0.672,0.0374,2.3,2,-0.565,0.323,4.29,3.7,–,–
CCTTAAGGGTCACGAGGTTATAGCACGACGAGCG,5.92,0.987,0.697,8.45,7.7,4.56,6.73,4.16,5.81,1.74,1.89,4.47,5.46,0.279,1.6,–,5.02,6.79,–
CGTCCAAGGTCACAGAGGTCAGTGAATGCCGAGT,6.12,5.07,1.08,7.01,6.54,3.38,5.63,4.6,5.63,1.12,0.337,3.92,–,12.2,2.06,–,5.82,6.75,–
GCTAGTTGGTCAGTAAAATGTCACACACCGGTCG,0.173,-0.0317,-0.257,0.556,-0.103,-0.158,0.223,0.762,0.672,0.0763,-0.339,1.21,-0.0576,0.0723,0.262,0.995,1.43,0.0348,–
CGAACGAGGTCAAAGGACAGTGAAAGGCGACGTA,5.87,0.528,1.21,8.64,7.62,5.48,8.31,5.27,6.29,–,3.98,6.42,5.26,1.74,0.557,5.01,3.88,5.86,–
GATACGGGGTCAAGGCCAGAGTACGCGTATTGAT,6.02,0.0824,0.667,8.92,8.33,5.85,7.78,4.87,6.14,2.81,2.07,4.21,–,1.08,2.18,5.26,4.32,–,–
CAAAATAGGTCACAGAGGTCAAAGTCCGTGCGTA,–,7.45,2.61,9.92,8.39,6.56,8.55,7.62,8.25,1.92,1.23,4.67,6.99,10.7,1.88,–,5.93,7.81,–
CGTACAAGGTCAAAGGTCAGTGAAGAGATGACGG,–,3.43,2.4,–,10.1,11.2,11.9,5.32,7.09,2.61,3.6,5.49,7.22,2.17,4.68,5.95,5.35,9.15,7.11
CGAACTAGGTCGCCAGGACAGTGAAGAGGTTGGA,0.158,-0.593,-0.928,2.71,2.49,0.111,1.62,5.94,5.49,–,-0.449,-0.09,-0.103,-0.264,-0.715,1.48,1.04,0.141,–
CTATGTAGGTTAAGGGAGTCATTCAGTTTGAAAG,0.682,-0.134,–,4.76,4.4,1.9,3.53,6.9,6.74,–,–,0.863,–,0.389,0.236,0.814,0.609,0.462,–
CGAACTAGGTCAAAGGACATTGAAAGGCGACGTA,2.7,0.172,-0.137,10.8,8.84,9.04,10.6,8.06,8.46,–,2.63,2.37,1.39,0.177,0.467,3.96,3.01,2.7,–
AATACGGGGTCACTAGGCCAGAGTAGGTACGAAT,6.53,2,2.47,–,8.44,5.78,7.95,5.43,7.02,1.49,1.57,2.6,5.78,1.06,1.34,5.12,4.41,6.3,–
CGAACGAGGTCACCAGGACAGTGAAGAGGTTGGA,5.61,0.912,0.295,8.9,7.66,5.23,6.73,5.64,6.99,–,-0.0539,3.06,5.37,0.985,1.08,–,4.89,5.85,–
CGTCAAAGGTCAATGCTAGGTCAGTGAAAGCATT,–,4.73,3.46,8.14,8.21,5.21,7.67,4.79,6.13,2.05,0.936,5.64,5.96,1.66,2.5,–,5.56,6.85,–
CGAACAAGGTCACCAGGACAGTGAAGAGGTTGGA,5.26,0.443,0.736,7.8,7.38,3.87,6.13,5.38,6.18,–,1.95,4.85,4.68,1.1,3.06,5.3,4.07,5.71,–
CAAAATAGGTCACGAAAGGTCAAAGTCGAATGAC,8.64,8.09,3.59,10.4,8.59,7.39,8.59,7.95,8.54,5.84,4.87,10.7,–,3.21,7.69,6.03,5.79,–,–
ATCGAAAGGTCAAAGGTGAGTATACCCACCCGAA,–,4.82,4.53,–,8.89,6.69,8.79,4.23,6.1,3.13,3.86,4.41,–,1.6,3.03,–,5.31,–,–
CCTTAGGGGTCACGAGGTTATAGCACGACGAGCG,–,1.59,0.631,–,9.08,6.93,8.31,5.82,6.5,3.28,2.27,5.3,–,0.897,2.78,–,5.21,–,–
CAAACAAGGTCAAAGGTCAAAGTCGAGCCAACCA,–,6.4,4.04,13.5,11,13.5,13.5,6.43,7.85,4.28,4.16,7.37,–,4.12,6.18,–,5.66,–,–
CAAACGAGGTCACGAAAGGTCAAAGTCGAATGAC,–,9.67,3.56,10.1,8.71,6.72,8.74,6.75,7.7,2.28,3.02,7.67,–,9.37,5.09,–,6.1,–,–
CGTCAAAGGTCATAGGAGGTCAGTGAAGACAGAT,–,6.84,3.02,8.97,8.33,5.97,7.99,4.36,6.23,1.59,3.77,5.41,–,4.17,3.82,–,5.95,–,–
CGTCAAAGTTCAAGGTCACGTAACAGAAAGCAGC,–,5.71,2.05,6.83,6.7,3.83,5.84,2.03,4.54,0.668,0.649,4.73,6.25,4.18,3.09,–,5.56,5.79,–
TTACCAAGGTCAAAGGTCGTTGATGCACGCCTTG,–,4.68,1.83,–,8.91,8.91,10.4,4.35,6.12,2.16,2.19,4.12,–,2.27,1.08,–,4.89,–,–
CGTCAAAGGTCAAGGTAACGTAACAGAAAGCAGC,–,2.47,2.82,9.12,8.51,6.2,8.31,4.8,6.15,3.88,3.1,4.75,5.33,0.602,2.85,–,5.16,6.56,–
CCTCGGAGGTCAACAGGAGGTCAGAGCTGCCAGA,–,4.43,1.49,6.66,6.55,2.94,5.21,3.21,4.76,-0.0592,-0.488,5.25,–,1.63,1.53,–,5.7,–,–
CAAACAAGGTCACAGAGGTCAAAGTCCGTGCGTA,–,8.49,3.24,9.2,8.4,5.17,7.73,6.04,7.16,3.22,4.2,6.67,–,14.1,3.72,–,5.85,–,–
CAAACGAGGTCACCGGAAGGTCAAAGTCCGCATG,–,6.35,2.17,9.26,8.2,5.78,7.55,6.23,7.57,4.42,0.844,6.98,–,6.23,2.61,–,6.03,–,–
